According to PubChem BioAssay (NCATS):
Where “and” joins values, the source holds several entries; their conditions need not be identical. Identical values can stand only once. Inconclusive results are not listed. Calls of active or inactive are those of the source. Calls come from the whole dose curve; as a rule, active = well fitted curve in the direction sought with a large enough effect; inconclusive = small, poorly fitted or top-dose-only effect, or another doubt; inactive = no such curve, though single readings can be large; an effect the other way counts as inactive or inconclusive.

How the values were obtained:
[1] = system: KB-3-1; assay: Cytotoxic Profiling of Annotated Libraries Using Quantitative High-Throughput Screening (AID 1296008); settings: Five cell lines viability, CellTiter-Glo ATP luminescence, 48-72 h; max response: active compounds read low; note: nearly all actives have a fitted effect of over 60% in size; note: potency is the fitted concentration of half-maximal effect
Method in brief: (§1)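 Cells exposed to compounds for 48 or 72 hr at 37 degrees Celsius. Viability read as ATP-coupled luminescence with CellTiter-Glo after 10 min at room temperature.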

[2] = system: NIH3T3; assay: as above; settings: Five cell lines viability, CellTiter-Glo ATP luminescence, 48-72 h; max response: active compounds read low
Method in brief: as §1

[3] = system: HaCat; assay: as above; settings: Five cell lines viability, CellTiter-Glo ATP luminescence, 48-72 h; max response: active compounds read low
Method in brief: as §1

[4] = system: Es-2; assay: Primary qHTS to identify gynecologic anti-cancer compounds using libraries of approved drugs and bioactive compounds (AID 1345084); settings: Gynecologic cancer cell panel viability, ATPlite luminescence, 48 h; series mostly up to 57.5 µM; note: nearly all actives have a fitted effect of over 55% in size; note: potency is the fitted concentration of half-maximal effect
Method in brief: (§2)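 Five-point cytotoxicity, 48 h drug exposure at 37 C, 5% CO2, on cells seeded 16 h beforehand. ATP content read by ATPlite luminescence.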

[5] = system: HeLa; assay: as above; settings: Gynecologic cancer cell panel viability, ATPlite luminescence, 48 h; series mostly up to 57.5 µM
Method in brief: as §2

[6] = system: JEG-3; assay: as above; settings: Gynecologic cancer cell panel viability, ATPlite luminescence, 48 h; series mostly up to 57.5 µM
Method in brief: as §2

[7] = system: OV90; assay: as above; settings: Gynecologic cancer cell panel viability, ATPlite luminescence, 48 h; series mostly up to 57.5 µM
Method in brief: as §2

[8] = system: HACAT; assay: qHTS assay to identify novel small-molecules to repurpose for Merkel cell carcinoma treatment (AID 1296009); settings: MCC and control cell lines, CellTiter-Glo viability, 72 h; series mostly up to 44.8 µM; note: nearly all actives have a fitted effect of over 60% in size
Method in brief: (§3)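 Cells were treated for 72 hr at 37 degree celsius with compounds in 8- or 11-point dose response. Viability was read by CellTiter-Glo luminescence, normalized to no-cell (cytotoxicity) and DMSO controls.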

[9] = system: HEK293T; assay: as above; settings: MCC and control cell lines, CellTiter-Glo viability, 72 h; at 44.8 µM (top of the series) unless noted
Method in brief: as §3

[10] = system: C33A; assay: Primary qHTS to identify gynecologic anti-cancer compounds using libraries of approved drugs and bioactive compounds (AID 1345084); settings: Gynecologic cancer cell panel viability, ATPlite luminescence, 48 h; series mostly up to 57.5 µM; note: nearly all actives have a fitted effect of over 55% in size; note: potency is the fitted concentration of half-maximal effect
Method in brief: as §2

[11] = system: CAOV3; assay: as above; settings: Gynecologic cancer cell panel viability, ATPlite luminescence, 48 h; series mostly up to 57.5 µM
Method in brief: as §2

[12] = system: CASKI; assay: as above; settings: Gynecologic cancer cell panel viability, ATPlite luminescence, 48 h; series mostly up to 57.5 µM
Method in brief: as §2

[13] = system: Hek293T; assay: as above; settings: Gynecologic cancer cell panel viability, ATPlite luminescence, 48 h, control line for the selectivity index; series mostly up to 57.5 µM
Method in brief: as §2

[14] = system: NIH3T3; assay: qHTS assay to identify novel small-molecules to repurpose for Merkel cell carcinoma treatment (AID 1296009); settings: MCC and control cell lines, CellTiter-Glo viability, 72 h; at 44.8 µM (top of the series) unless noted; note: nearly all actives have a fitted effect of over 60% in size
Method in brief: as §3

[15] = system: MCC-13; assay: as above; settings: MCC and control cell lines, CellTiter-Glo viability, 72 h; series mostly up to 46 µM
Method in brief: as §3

[16] = system: MCC-26; assay: as above; settings: MCC and control cell lines, CellTiter-Glo viability, 72 h; series mostly up to 46 µM
Method in brief: as §3

[17] = system: MKL-1; assay: as above; settings: MCC and control cell lines, CellTiter-Glo viability, 72 h; series mostly up to 46 µM
Method in brief: as §3

[18] = system: MKL-2; assay: as above; settings: MCC and control cell lines, CellTiter-Glo viability, 72 h; series mostly up to 46 µM
Method in brief: as §3

[19] = system: UISO; assay: as above; settings: MCC and control cell lines, CellTiter-Glo viability, 72 h; series mostly up to 46 µM
Method in brief: as §3

[20] = system: WaGa; assay: as above; settings: MCC and control cell lines, CellTiter-Glo viability, 72 h; series mostly up to 46 µM
Method in brief: as §3
% is set by controls: 0 for no effect and ±100 for the full control effect.

C[C@@H](Oc1cc(-n2cnc3ccc(OC4CCN(C)CC4)cc32)sc1C(N)=O)c1ccccc1C(F)(F)F
active: Potency [1] 9.2 nM | Potency [2] 5.8 µM

N#CC(c1ccnc(OCc2ccc(CN3CCOCC3)cc2)n1)c1nc2ccccc2s1 (stereo not given)
active: Potency [6] 10 µM | Potency [7] 7.94 µM
inactive: max response [3] 0.847% | max response [1] -18.3% | Potency [4] | Potency [5]

C=C1C[C@@]23CCC4[C@@](C)(CCC[C@@]4(C)C(=O)OC)C2CC[C@@H]1C3 (stereo not given in full)
inactive: outcome [3] | max response [2] 0.656% | Potency [8] | outcome [9] | Potency [10] | Potency [11] | Potency [12] | Potency [4] | Potency [5] | Potency [13] | Potency [6] | Potency [7]

C=C(C)C(=O)O[C@H]1CC2=CC(C/C(C)=C\[C@H]3OC(=O)C(=C)[C@H]13)OC2=O (stereo not given in full)
inactive: max response [1] -20.7% | Potency [12] | Potency [5] | Potency [6] | Potency [7]
active: Potency [3] 12.8 µM

CC(=O)NC[C@H]1CN(c2ccc(N3CCN(C(=O)CO)CC3)c(F)c2)C(=O)O1
inactive: max response [1] -17.1%

COc1cc2ncnc(Nc3cccc(O)c3)c2cc1OC
inactive: outcome [1] | Potency [4] | Potency [5] | Potency [13] | Potency [6]
active: Potency [3] 4.61 µM

CC(O)/C=C/C1(O)C(C)C(O[C@@H]2O[C@H](CO)[C@@H](O)[C@H](O)[C@H]2O)C(O)CC1(C)C (stereo not given in full)
inactive: max response [1] -3.24% | outcome [2] | outcome [9] inactive [at 17.4 µM] | outcome [14] inactive [at 17.4 µM] | Potency [10] | Potency [11] | Potency [12] | Potency [4] | Potency [5] | Potency [13] | Potency [6] | Potency [7]

CO[C@H]1/C=C/C=C/C=C/C[C@H](OC(=O)[C@@H](C)NC(=O)C2CCCCC2)[C@H](C)[C@@H](O)/C(C)=C/CCc2cc(O)cc(c2)NC(=O)C1
active: Potency [3] 1.09 µM | Potency [1] 544 nM | Potency [4] 1.78 µM | Potency [5] 3.55 µM | Potency [13] 708 nM
inactive: Potency [6]

Cc1ccccc1NC(=O)Nc1ccc(CC(=O)N(C)[C@@H](CC(C)C)C(=O)NCC[C@H](NC(=O)[C@@H]2CCCN2S(=O)(=O)c2cc(Cl)cc(Cl)c2)C(=O)O)cc1
inactive: outcome [3] | max response [2] -5.85% | Potency [8] | outcome [9] inactive [at 17.4 µM] | Potency [10] | Potency [11] | Potency [12] | Potency [4] | Potency [5] | Potency [13] | Potency [6] | Potency [7]

C=CC(=O)Nc1cccc(Nc2nc(Nc3ccc(N4CCN(C(C)=O)CC4)cc3OC)ncc2C(F)(F)F)c1
inactive: Potency [4]
active: Potency [3] 2.91 µM | Potency [1] 11600 nM | Potency [7] 15.8 µM

CC(C)[C@@H](CS(=O)(=O)C(C)C)N1C(=O)[C@@](C)(CC(=O)O)C[C@H](c2cccc(Cl)c2)[C@H]1c1ccc(Cl)cc1
inactive: max response [3] -29% | Potency [10] | Potency [11] | Potency [12] | Potency [4] | Potency [5] | Potency [13] | Potency [6] | Potency [7]
active: Potency [2] 6.51 µM and 7.41 µM

CC1CC(O)C2(OC1=O)OC1C(O)C3C4CCC5CC(OC6OC(CO)C(O)C(O)C6OC6OC(C)C(O)C(O)C6O)CCC5(C)C4CCC3(C)C1C2C (stereo not given)
inactive: outcome [1] | outcome [2] | outcome [9] inactive [at 17.4 µM] | outcome [14] inactive [at 17.4 µM] | Potency [10] | Potency [11] | Potency [12] | Potency [4] | Potency [5] | Potency [13] | Potency [6] | Potency [7]

O=C(O)c1ccccc1NCCc1ccccc1
inactive: outcome [3] | max response [2] 2.83% | Potency [8] | outcome [15] | outcome [16] | Potency [17] | Potency [18] | Potency [19] | Potency [20] | Potency [10] | Potency [11] | Potency [12] | Potency [4] | Potency [5] | Potency [13] | Potency [6]
